High-throughput results from PubChem BioAssay.
Only some compounds are listed: those with a hit (about 0.43% of all), similar ones and a draw of the others.
N370S GC = N370S glucocerebrosidase modulation, Gaucher chaperone candidate | P04062 | N370S GC spleen homogenate, 4MU-glucoside fluorescence | Potency, µM (top dose mostly 59.4 µM), for inactives: top-dose activity change, negative = inhibition, hits mostly inhibitors | hit rate 0.092% among 330,000;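 note: potency is the fitted concentration of half-maximal effect; 0% = full enzyme activity and -100% = no enzyme basal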
GAA inhib = alpha-glucosidase (human) inhibition | P10253 | hit rate 0.005% among 200,000 | Potency, µM (doses to about 76.9 µM), for the others: at the highest dose activity change, negative = inhibition, most hits filed as inhibitors | AID 1466 | purified human GAA, 4-MU-alpha-glucoside fluorescence;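 note: potency is the fitted concentration of half-maximal effect; plate controls were uninhibited enzyme wells for no effect and no-enzyme background for full effect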
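Endpoint fluorogenic read: 20 min room-temperature reaction of 4 nM human alpha-glucosidase with 400 uM 4-methylumbelliferyl-alpha-D-pyranoside, pH 5.0, quenched with 1M NaOH/1M glycine pH 10. AC50 from Hill modeling.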
GLA inh pH 4.5 = blocks human alpha-galactosidase A at pH 4.5; activity change, negative = inhibition, % at 105 µM; P06280; 230,000 tested, under 10 active; AID 1467; purified enzyme, 4-MU-alpha-Gal fluorescence, pH 4.5;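 note: 0% = full activity with enzyme and -100% = basal without enzyme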
GAA spleen mod = inhibits or activates alpha-glucosidase in human spleen homogenate; P10253; human spleen homogenate, 4-MU-alpha-glucoside fluorescence; Potency, µM (series often up to 79.9 µM), for inactives: at the highest dose activity change, negative = inhibition, most hits filed as inhibitors; hit rate 0.006% among 240,000;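 note: potency is the fitted concentration of half-maximal effect; 0% = enzyme with vehicle and -100% = no enzyme basal signal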
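Compounds were titrated against alpha-glucosidase in spleen homogenate at pH 5.0, with 1 mM 4-methylumbelliferyl substrate for 40 min at 37 C. Reactions were quenched with pH 10 NaOH/glycine and fluorescence measured.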
GAA glycogen mod = inhibitors or activators of human alpha-glucosidase glycogen cleavage. Potency, µM (series often up to 76.4 µM), for inactives: at the highest dose activity change, negative = inhibition, actives largely listed as inhibitors. AID 2100. recombinant GAA, glycogen substrate, Amplex Red glucose oxidase fluorescence. hit rate 0.38% among 300,000. P10253;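 note: potency is the fitted concentration of half-maximal effect; 0% = full enzyme reaction and -100% = no-enzyme basal signal; the screen sought inhibitors and activators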
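Recombinant enzyme (4 nM final) with compounds titrated up to 77 uM and bovine liver glycogen (30 ug) in citrate pH 5.0, 0.01% Tween-20, 37 C 40 min. Released glucose detected by Amplex Red/glucose oxidase (Ex 573/Em 610); AC50 from Hill fits.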
aGal spleen mod = inhibits or activates alpha-galactosidase in human spleen homogenate; hit rate 0.008% among 240,000; Potency, µM (highest dose often 80 µM), for inactives: at the highest dose activity change, negative = inhibition, usual class: inhibitors; P06280; human spleen homogenate, 4MU-alpha-Gal fluorescence, 40 min; AID 2107;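 note: potency is the fitted concentration of half-maximal effect; 0% = enzyme with vehicle and -100% = no enzyme basal signal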
Target sequence (P06280 32-429 limits assumed): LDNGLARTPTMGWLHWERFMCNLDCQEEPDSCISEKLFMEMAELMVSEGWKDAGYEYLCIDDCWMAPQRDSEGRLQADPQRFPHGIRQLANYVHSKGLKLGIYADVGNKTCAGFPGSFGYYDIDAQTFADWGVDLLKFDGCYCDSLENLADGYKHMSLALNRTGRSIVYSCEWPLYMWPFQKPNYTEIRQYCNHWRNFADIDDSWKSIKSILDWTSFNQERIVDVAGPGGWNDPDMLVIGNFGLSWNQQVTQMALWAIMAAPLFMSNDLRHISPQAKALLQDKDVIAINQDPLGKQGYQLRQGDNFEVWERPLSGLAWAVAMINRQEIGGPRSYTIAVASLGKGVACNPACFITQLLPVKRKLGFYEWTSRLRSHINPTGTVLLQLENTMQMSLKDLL
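Human spleen homogenate (1 ug) was the enzyme source, with 4-methylumbelliferyl-alpha-D-galactopyranoside (1 mM final) in pH 5.0 citrate buffer with 0.01% Tween-20. Compounds were titrated; after 40 min at 37C, NaOH/glycine stop, 4-MU fluorescence read; AC50 from Hill fits.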
* hit, by the source's call; ? = inconclusive; · = not tested or not shown; [ ] = another dose, or the depositor's remark. Calls come from the whole dose curve; as a rule, active = well fitted curve in the direction sought with a large enough effect; inconclusive = small, poorly fitted or top-dose-only effect, or another doubt; inactive = no such curve, though single readings can be large; an effect the other way counts as inactive or inconclusive.

SMILES	N370S GC	GAA inhib	GLA inh pH 4.5	GAA spleen mod	GAA glycogen mod	aGal spleen mod
C#CCOCCOCCOCCNc1nc(N2CCOCC2)nc(N2CCN(C(=O)CCCCCCCCCCNC(=O)[C@@H]([C@H](C)CC)n3cc(CCCCCN)nn3)CC2)n1	-29.1%	·	·	·	·	·
Cc1ccc(Sc2ccccc2CN(C)C)c(N)c1	-11.4%	·	·	6.7%	·	9.5%
CSCC[C@H](N)C(=O)N[C@@H](CO)C(=O)N[C@@H](CCCN=C(N)N)C(=O)N1CCC[C@H]1C(=O)N[C@@H](C)C(=O)N[C@@H](CS)C(=O)N1CCC[C@H]1C(=O)N[C@@H](CC(N)=O)C(=O)N[C@@H](CC(=O)O)C(=O)N[C@@H](CCCCN)C(=O)N[C@@H](Cc1ccc(O)cc1)C(=O)N[C@@H](CCC(=O)O)C(=O)O	0.8%	·	·	-6.7%	·	-0.1%
Cc1ccn2c(NCc3ccccc3)c(-c3cccs3)nc2c1	11.2µM*	-20.5%	6.5	2.9%	?	13.8%
COc1cc(/C=C(\C#N)C(=O)N2CCCCC2)ccc1O	?	·	·	·	-2.1%[76.3 µM]	·
COc1ccc(-c2nnc3n2N=C(c2c(OC)cccc2OC)CS3)cc1OC	-9.0%	·	·	2.9%	·	0.3%
C/C=C/c1cc(CN2CCN(c3ccc(OC)cc3)CC2)c(O)c(OC)c1	15.3%	-2.8%	-5.4	-1.9%	14.1µM*	-1.9%
CC(C)C[C@H](NC(=O)[C@H](CC(C)C)NC(=O)[C@H](CCC(N)=O)NC(=O)[C@H](CO)NC(=O)[C@@H]1CCCN1C(=O)[C@H](CO)NC(=O)[C@H](CO)NC(=O)[C@@H](NC(=O)[C@H](Cc1cnc[nH]1)NC(=O)[C@H](CCC(=O)O)NC(=O)[C@H](Cc1ccc(O)cc1)NC(=O)[C@H](CCCCN)NC(=O)[C@H](CCC(N)=O)NC(=O)[C@H](Cc1ccc(O)cc1)NC(=O)[C@H](CC(=O)O)NC(=O)[C@@H](NC(=O)[C@@H]1CCCN1C(=O)[C@H](CC(=O)O)NC(=O)[C@H](CC(N)=O)NC(=O)[C@H](CC(=O)O)NC(=O)CNC(=O)[C@H](CC(=O)O)NC(=O)[C@@H]1CCCN1C(=O)[C@H](CCC(N)=O)NC(=O)[C@H](Cc1ccc(O)cc1)NC(=O)[C@H](C)NC(=O)[C@H](Cc1c[nH]c2ccccc12)NC(=O)[C@H](Cc1ccccc1)NC(=O)[C@@H](NC(=O)[C@@H](N)CO)[C@@H](C)O)[C@@H](C)O)[C@@H](C)O)C(=O)N[C@@H](C)C(=O)N1CCC[C@H]1C(=O)NCC(=O)N[C@@H](CC(=O)O)C(=O)N[C@@H](Cc1ccc(O)cc1)C(=O)O	1.5%	·	·	-5.4%	·	1.9%
CN=c1scc(C)n1/N=C/c1ccc(O)c(O)c1O	·	-13.6%	-5.7	-14.3%	11.2µM*	-6.9%
FC(F)(F)c1ccccc1-c1nccc(NCc2cccs2)n1	3.16µM*	·	·	6.7%	·	-3.8%
Cc1ccc(C(=O)NC(=S)NNC(=O)CC#N)cc1	-2.4%	?	-0.3	6.6%	11.1µM*	5.9%
COc1ccc(C2/C=C\CN(CC(C)C)C(Cc3ccccc3)C(=O)N2Cc2ccc(F)cc2)cc1 (stereo unspecified)	-2.0%	·	·	-0.8%	·	15.3%
CN1C(=O)/C(=C/C=C2\SCCN2C)N(C)C1=S	-10.1%	?	-10.9[21.1 µM]	-3.1%	11.2µM*	-2.6%
C=CCc1c(C)nc(-c2ccccc2)nc1Nc1ccc(O)cc1	14.1µM*	1.5%	-3.4	-5.4%	3.4%	-1.8%
O=C(c1ccccc1)c1ccc(OCCOCCN2CCN(Cc3ccccc3)CC2)cc1	14.1µM*	3.8%	4.8	-6.9%	22.0%	-11.3%
O=C(NNC(=S)NC1CCCCC1)c1ccc(Cl)s1	1.0%	?	0.4	-14.0%	50.1µM*	2.8%
O=C(NN=C1C2CC3CC(C2)CC1C3)c1cc(Cl)ccc1O	0.4%	-3.3%	-0.9	3.6%	12.6µM*	10.6%
O=C1CC(N2CCN(c3ccccc3O)CC2)C(=O)N1Cc1ccccc1 (stereo unspecified)	9.3%	-2.3%	-0.3	-4.4%	3.14µM*	-4.3%
C[C@H](CCC(=O)O)C1CC[C@H]2C3CC[C@@H]4C[C@H](O)CC[C@]4(C)C3C[C@H](O)[C@]12C (stereo partly specified)	-8.8%	·	·	5.2%	·	-3.4%
O=C(Nc1ccc(F)cc1)c1c(Cl)nc2ccccn12	0.2%	1.2%	10.2	0.5%	4.3%	-8.7%
COc1ccccc1N(C(=O)CCl)c1cn(C(C)=O)c2ccccc12	4.7%	·	-5.0	-2.9%	-1.6%	-8.1%
O=C(CN1CCN(c2ccc(O)cc2)CC1)NC(=O)NCc1ccco1	-3.8%	5.0%	7.3	8.1%	3.16µM*	4.0%
COCCCNC(=S)NCCc1ccc(F)cc1	1.2%	0.8%	-8.9	6.0%	2.5%	4.8%
Cc1ccc(CNC(=O)[C@]2(C(F)(F)F)C[C@H](CCc3ccccc3)CCCO2)o1	-6.4%	·	·	1.7%	·	4.2%
COc1cc(C(=O)O[C@@H]2CC3CC[C@]2(C)C3(C)C)ccc1O	3.2%	·	·	-2.8%	·	-0.4%
SMILES	N370S GC	GAA inhib	GLA inh pH 4.5	GAA spleen mod	GAA glycogen mod	aGal spleen mod
CC(C)C[C@@H](/C=C/S(C)(=O)=O)NC(=O)[C@H](CC(C)C)NC(=O)[C@H](CC(C)C)NC(=O)OCc1ccccc1	2.5%	·	·	0.5%	·	13.2%
COc1cccc(-c2nc(N(C)C)c3ccccc3n2)c1	-9.2%	·	·	5.5%	·	-2.7%
O=C(NNc1nc2c(F)cccc2s1)C1COc2ccccc2O1 (stereo unspecified)	3.6%	-16.7%	4.5	-2.3%	4.43µM*	-8.6%
CC(NC(=O)c1cccs1)C(c1cccs1)N1CCN(Cc2ccccc2)CC1 (stereo unspecified)	-7.9%	-5.2%	-0.9	-2.5%	5.1%	4.4%
COc1cc(OC)cc(-c2nnc3n2N=C(c2ccccc2OC)CS3)c1	10.6%	·	·	10.8%	·	-14.1%
COCCCNC(=S)NNC(=S)Nc1ccc(F)cc1F	13.1%	1.5%	-2.7	0.1%	15.7µM*	3.7%
NNC(=O)c1cc(-c2ccccc2)sc1N	-6.8%	·	2.6	0.6%	5.01µM*	7.0%
Nc1cnc(Nc2ccc(Br)cc2)nc1N	?	-2.4%	-11.4	-3.3%	7.03µM*	-4.6%
CCOC(=O)c1c(OCC)[nH]c2ccc(O)cc12	?	-4.2%	5.4	-3.9%	6.31µM*	4.2%
COc1cccc(NC(=S)NNC(=O)c2c([N+](=O)[O-])c(C)nn2C)c1	-1.9%	0.7%	2.2	-1.1%	24.9µM*	-1.3%
Cn1c(SCC(=O)CC(=O)Nc2ccccc2)nnc1-c1ccc(O)cc1	14.1µM*	1.9%	2.5	-0.6%	0.7%	1.2%
CC(NC(=S)NCCc1ccccc1)C(c1cccs1)N1CCN(C)CC1 (stereo unspecified)	11.2µM*	0.9%	-1.5	-0.4%	-4.1%	-0.9%
Nc1n[nH]c(-c2ccc(Br)cc2)c1Cl	-20.1%	?	0.0	?	12.6µM*	0.3%
C#CCCCO/N=C1/C[C@@H](O)[C@@H](O)[C@@H]2[C@@H]3C(=O)N(C4CCCCC4)C(=O)[C@H]3CC[C@H]12	-7.4%[12.8 µM]	·	·	-13.6%[17.4 µM]	·	0.1%[17.5 µM]
CCCCCCCCCCCCCCOS(=O)(=O)O	-8.2%	·	·	-16.2%	·	-27.8%
COc1ccc(C2=Nn3c(nnc3-c3cccc(OC)c3OC)SC2)c(OC)c1	0.0%	·	·	9.8%	·	8.4%
C/C=C1/C(=O)C[C@@H]2[C@H]3CCC4=CC(=O)CC[C@]4(C)[C@@H]3CC[C@]12C	-26.6%	·	·	6.6%	·	-13.9%
CCOC(=O)NCCOc1ccc(Oc2ccccc2)cc1	-1.9%	·	·	-4.0%	·	-2.6%
COc1ccc(NC2=C(Cl)C(=O)N(c3ccccc3)C2=O)c(OC)c1	11.5%	-9.5%[15.4 µM]	·	-6.8%	2.5%	-9.9%
Cc1cc(OCCn2cc(/C(N)=N/O)c3ccccc32)ccc1Cl	?	-4.8%	2.3	-20.2%	17.8µM*	1.8%
CC(C)[C@@H]1NC(=O)[C@H](CCCCN)NC(=O)[C@@H](Cc2c[nH]c3ccccc23)NC(=O)[C@H](Cc2ccc(O)cc2)NC(=O)[C@@H](NC(=O)[C@H](N)Cc2ccccc2)CSSC[C@@H](C(=O)N[C@@H](Cc2c[nH]c3ccccc23)C(N)=O)NC1=O	-1.7%	·	·	-9.1%	·	-10.2%
O=C(O)C(Cc1ccc2c(c1)oc1ccccc12)NCP(=O)(O)O (stereo unspecified)	1.3%	·	·	9.1%	·	-6.7%
